High-throughput results as filed in PubChem BioAssay.
Hits are enriched below; roughly 7.3% of the tested compounds scored in any of these assays.
HCV inhibitor: blocks hepatitis C virus; 340,000 compounds, 3.4% hits; Huh7.5.1 HCVcc-Cre infection, luciferase reporter, 44 h; Potency, µM (top dose mostly 41.8 µM), for the others: at the top dose activity change, negative = inhibition, usual class: inhibitors; active means well fitted inhibition curve with a large enough effect; inconclusive means small, poorly fitted or top-dose-only effect, or another doubt; inactive means no such curve, though single readings can be large or run the other way; further: potency means the concentration at half of the fitted maximal effect
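Infectious HCVcc-Cre (~0.5 moi) was added to cells just after compound, with cells seeded 4 h earlier at 1,000 per well. Luciferase activity after 44 h culture reported infection; substrate was incubated 15 min at room temperature before reading.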
HCMV antiviral: inhibitors of human cytomegalovirus; 410,000 compounds, 4.5% hits; HFF cells, HCMV-luciferase reporter, 72 h; hits give low values; activity change, negative = inhibition, % at 57.5 µM; in the data active means activity change below about -60%; inconclusive means no clear call, values can overlap the other calls; inactive means above about -39%
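Steps: HFFs plated, 16 h 37C; compounds added; HCMV-luciferase added to MOI 1 PFU/cell; 72 h 37C; OneGlo reagent, 5 min room temperature; luminescence read, normalized to controls.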
Vaccinia Venus: vaccinia inhibition (Venus reporter); Potency, µM (titrated, usually from 36.5 µM), inactives show at the highest dose activity change, negative = inhibition, hits mostly inhibitors; 330,000 compounds, 0.46% hits; Vaccinia virus Venus reporter expression, fluorescence; AID 720580; calls by dose curve; tested in A549 cells; further: potency means the concentration at half of the fitted maximal effect; nearly all actives have a fitted effect of over 30% in size
FMDV antiviral: antivirals against foot and mouth disease virus; FMDV antiviral cell-based qHTS; Potency, µM (series often up to 57.9 µM), inactives show at the highest dose activity change, negative = inhibition, most hits filed as inhibitors; 410,000 compounds, 1.2% hits; AID 1159524; calls by dose curve; tested in HEK293T cells; further: read-out not given here; potency means the concentration at half of the fitted maximal effect; nearly all actives have a fitted effect of over 45% in size
VACV mCherry inh: inhibitors of vaccinia virus infection (mCherry reporter signal) | Vaccinia virus mCherry reporter infection, fluorescence | Potency, µM (doses to about 36.5 µM), without a hit: at the highest dose activity change, negative = inhibition, hits mostly inhibitors | 310,000 compounds, 0.63% hits; calls by dose curve; tested in A549 cells; further: potency means the concentration at half of the fitted maximal effect; nearly all actives have a fitted effect of over 35% in size
Starred values were filed as active, the others as inactive; i = inactive; ? = inconclusive; . = no result given; [ ] = another dose, or the depositor's remark. On the % scale 0 is the no-effect control and ±100 the full control effect.

SMILES	HCV inhibitor	HCMV antiviral	Vaccinia Venus	FMDV antiviral	VACV mCherry inh
O=C(CSc1nc2ccccc2c(=O)n1Cc1ccco1)NCCN1C(=O)CSC1=O	10µM*	-31.9	-0.5%	-12.2%	-11.9%
Cc1ccc(C)n1-n1cnc2scc(-c3cccs3)c2c1=O	-26.3%	-0.6	-24.0%	-5.9%	.
O=C(N/N=C/c1ccc2c(c1)OCO2)c1ccc(COc2cccc3cccnc23)cc1	12.6µM*	7.1	-23.8%	11.7%	-7.0%
CC1CC(C)(C)N(C(=O)CSc2ccc(-c3ccc(F)cc3)nn2)c2ccccc21 (configuration not stated)	-2.7%	-86.6*	?	.	-11.2%
Cc1ccc(NC(=S)NC(=O)/C=C/c2ccco2)c(O)c1	?	-63.9*	-1.4%	?	-28.1%
CNCC/C=C1/c2ccccc2CSc2ccccc21	10µM*	-34.1	?	-23.8%	?
CCN1C(=O)[C@H]2[C@@H](c3ccc(-c4cccc(Cl)c4)c(OC)c3)N[C@@](Cc3ccccc3)(C(=O)OC)[C@H]2C1=O	0.1%	67.4	?	-21.7%	i
CCN1C(=O)[C@H]2[C@@H](c3ccc(-c4ccccc4)cc3)N3CCCC[C@@]3(C(=O)OC)[C@H]2C1=O	3.6%	0.1	?	?	-25.8%
C=CCNc1nc2c(c(=O)n(C)c(=O)n2C)n1CCCCCC	?	-96.5*	.	14.1µM*	.
NS(=O)(=O)c1cc(C(=O)N2CCNC(=O)C2)ccc1Cl	13.0%	-2.9	-9.3%	-11.0%	-16.1%
O=C(Nc1ccc(S(=O)(=O)N2CCCc3ccccc32)cc1)C1CCCO1 (configuration not stated)	-6.6%	23.7	.	?	.
Cc1coc2cc3oc(=O)c(CC(=O)NCCc4ccccc4)c(C)c3cc12	.	-5.3	-9.8%	-3.3%	-9.8%
CC(=O)Nc1nc(-c2ccccc2)nc(-c2ccccc2OC(C)=O)n1	2.82µM*	-28.7	?	.	?
COc1ccc(CCN2C(=O)N(c3cccc(C)c3)C(=O)C2CC(=O)Nc2ccccc2)cc1OC (configuration not stated)	.	5.3	-0.4%	-7.5%	0.8%
CN(C)c1ccc(C=C(C#N)C#N)cc1	1.0%	-19.8	-15.7%	-14.6%	i
CCCN(CCC)CCCNC(=S)Nc1ccc2nc(N3CCN(C)CC3)cc(C)c2c1	12.6µM*	-36.5	.	-2.7%	.
CCCc1nc2ccc(NC(=O)CC(C)(C)C)cn2n1	.	49.5	.	.	.
CCCCN(CCCC)S(=O)(=O)c1ccc(NC(=O)c2ccc([N+](=O)[O-])cc2Cl)cc1	?	-78.5*	?	?	?
COc1cccc(CN2CCCN(CC(=O)Nc3ccc4c(c3)OCCO4)S2(=O)=O)c1	.	12.1	11.9%	-10.0%	-2.8%
CCCCN(CC)CCCNC(=O)CS(=O)(=O)Cc1nc(-c2ccc(C)cc2)oc1C	.	?	-23.3%	-24.2%	-20.5%
CC(C)(C)OC(=O)[C@H](Cc1ccccc1)NC(=O)c1nc[nH]c1C(=O)N[C@@H](CCCCN)C(=O)OC(C)(C)C	-11.1%	-67.9*	-4.5%	-10.4%	i
COC(=O)[C@]12CCCCC=C1N(Cc1ccc(Cl)cc1Cl)C(=O)[C@H](CC(=O)NCc1ccccc1)C2	.	5.7	-1.4%	-9.3%	i
CC(C)N(C(=O)[C@H]1C[C@H](CC(=O)NCc2cccc(C(F)(F)F)c2)C(=O)N2CCc3c([nH]c4cc(CCC(=O)N(C)C)ccc34)[C@]12C)C(C)C	-28.6%[8.37 µM]	-19.0	?	?	?
O=C(Nc1ccc(N2CCN(C(=O)c3ccccc3)CC2)c(Cl)c1)c1ccco1	10µM*	-32.8	?	-68.2%	-24.6%
O=c1cc(CO)oc(C(Nc2ccccn2)c2ccccc2Cl)c1O (configuration not stated)	1.9%	6.4	-22.1%	-15.9%	-11.9%
SMILES	HCV inhibitor	HCMV antiviral	Vaccinia Venus	FMDV antiviral	VACV mCherry inh
Cc1ccc(C(=O)Nc2ccc(F)cc2)cc1S(=O)(=O)N1CCCCCC1	.	-100.9*	-23.6%	-26.1%	-28.7%
Nc1nc(=S)c2ncn(C3OC(CO)CC3O)c2[nH]1 (configuration not stated)	16.4%	?	-11.7%	-13.9%	-18.3%
Cc1nc2ccc(S(=O)(=O)N(CC(=O)Nc3cccc(F)c3)Cc3ccccc3)cc2s1	.	-1.0	-6.4%	-20.8%	-3.5%
Cc1ccc(C(=O)Nc2ncccc2C)o1	14.8%	-26.7	-10.1%	-16.5%	-12.0%
CCc1ccc(-n2cnc3cc(C(=O)NCc4ccc(C)cc4)ccc32)cc1	.	-13.5	-8.9%	1.7%	-10.4%
CCCCCCCCCCCCCCC(C(=O)O)C(O)(CC(=O)OC)C(=O)O (configuration not stated)	.	.	0.0%	-2.8%	-0.6%
O=C(C1CCN(c2nnc(N3CCCC3=O)s2)CC1)N1CCN(c2cccc(C(F)(F)F)c2)CC1	?	-79.1*	.	-15.9%	.
